From PubChem BioAssay (NCI)
The panel holds about 79,000 compounds, 15% with a hit somewhere; the sample as a whole holds those more often. Activity calls are given as the source filed them. No stated cut-off is given here; in the data, active means growth inhibition above about 70%; inactive means the rest.

Assay: NCI Yeast Anticancer Drug Screen. Data for the sgs1 strain (AID 173);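 further: 0% = growth of vehicle-only control cultures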
Conditions: S. cerevisiae sgs1 mutant, stronger effect = higher value
Procedure: Growth inhibition of yeast strains with defined genetic alterations is measured as a screen for potential anti-cancer activity. Selected strains with alterations in DNA damage repair or cell cycle control were exposed to compounds and growth inhibition was measured relative to vehicle treated controls. The strain used in this assay is sgs1

Measured: growth inhibition

CN(CCc1ccc(Br)cc1)CCN1CCCCC1
active: at 33.0 µM 96% | at 100.0 µM 99%
inactive: at 1.2 µM 16% | at 3.7 µM 41% | at 11.0 µM 65%

COc1cc2ccccc2c2cc([N+](=O)[O-])oc12
active: at 1.2 µM 79% | at 3.7 µM 84% | at 11.0 µM 89% | at 33.0 µM 89% | at 100.0 µM 89%

CC1CC(C)CC(C)C(O)/C(C#N)=C/C=C/CC(C2CCCC2C(=O)O)OC(=O)CC(O)C(C)C1 (stereo not given)
active: at 1.2 µM 95% | at 3.7 µM 97% | at 11.0 µM 98% | at 33.0 µM 97% | at 100.0 µM 97%

O=[N+]([O-])c1ccc(N2CCC(CCCC3CCN(c4ccc([N+](=O)[O-])cc4[N+](=O)[O-])CC3)CC2)c([N+](=O)[O-])c1
inactive: at 1.2 µM -24% | at 3.7 µM -17% | at 11.0 µM -15% | at 33.0 µM 21% | at 100.0 µM 52%

CC1=C[C@H]2O[C@@H]3C[C@H]4OC(=O)/C=C\C=C\C(C(C)O)OCC(O)C(C)CC(=O)OC[C@@]2(C[C@@H]1O)[C@]4(C)[C@@]31CO1 (stereo not given in full)
active: at 11.0 µM 82% | at 33.0 µM 94% | at 100.0 µM 96%
inactive: at 1.2 µM -42% | at 3.7 µM -17%

O=S(=O)(O)/C(=C\c1ccccc1)c1ccccc1 (tested in a mixture with another compound)
inactive: at 1.2 µM 0% | at 3.7 µM -1% | at 11.0 µM -2% | at 33.0 µM -5% | at 100.0 µM -4%

C=C[C@H]1CN2CC[C@H]1C[C@@H]2[C@@H](O)c1ccnc2ccccc12
inactive: at 1.2 µM -3% | at 3.7 µM -5% | at 11.0 µM -6% | at 33.0 µM -7% | at 100.0 µM -6%

C[C@]12CCc3nonc3C1CC[C@@H]1C2CC[C@]2(C)C(=O)CCC12 (stereo not given in full)
active: at 100.0 µM 78%
inactive: at 1.2 µM 13% | at 3.7 µM 21% | at 11.0 µM 31% | at 33.0 µM 50%
